In PubChem BioAssay (NCATS) one finds outcome and Potency data, which are given here for 39 molecules.

Inconclusive results are not listed. A call without a number means that no potency is given here. Active and inactive are the calls of the source.

Tumor necrosis factor (Homo sapiens), sequence (P01375 whole entry, looked up): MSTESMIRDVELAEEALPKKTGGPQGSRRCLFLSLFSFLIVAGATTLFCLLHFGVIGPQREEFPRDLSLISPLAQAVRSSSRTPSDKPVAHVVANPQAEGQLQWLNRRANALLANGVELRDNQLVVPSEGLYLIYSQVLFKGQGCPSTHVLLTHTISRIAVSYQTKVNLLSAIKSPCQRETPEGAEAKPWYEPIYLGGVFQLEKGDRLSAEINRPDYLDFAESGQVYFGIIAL

For one assay, the target named is Tumor necrosis factor (Homo sapiens) (UniProt P01375). In words: qHTS assay to identify small molecules that stimulate Tumor Necrosis Factor-alpha (TNF-alpha) secretion (AID 651757; active = well fitted curve in the direction sought with a large enough effect in the signal ratio; the % refers to the signal ratio). The conditions noted are these: Human cells, HTRF 665/615 ratio; series mostly up to 92.2 µM. In outline:
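THP-1 cells were exposed to compounds for 17 hrs at 37 C, after which secreted TNF-alpha was measured by homogeneous HTRF (TR-FRET) using cryptate- and XL665-labeled anti-TNF-alpha antibodies, read after 3 hr at room temperature.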
Consider `Oc1cccc(Cl)c1Cl`, for which the result was inactive.

On to `CCC/C=N/O`, for which the outcome was inactive.

For the molecule `Nc1cccc2ccccc12`, the result was inactive.

On to `Cc1cnc[nH]1`, for which the result was inactive.

With `CN(C)N=O`, the outcome was inactive.

For `COc1c(C(C)(C)C)cc([N+](=O)[O-])c(C)c1[N+](=O)[O-]`, the outcome was inactive.

In the case of `C=C(Cl)CCl`, the outcome was inactive.

Consider `ClCCOCOCCCl`, for which the result was inactive.

As for `CC12CC1(C)C(=O)N(c1cc(Cl)cc(Cl)c1)C2=O` (stereo not drawn), the outcome was inactive.

As for `CC(C)(Cl)[N+](=O)[O-]`, the outcome was inactive.

Take `Cl/C=C/Cl`: the result was inactive.

`CCCCOCC1CO1` (stereo not drawn): the result was inactive.

With `O=C(O)c1cccc(Cl)c1`, the outcome was inactive.

In the case of `C1CC2OC2CC1C1CO1` (stereo not drawn), the outcome was inactive.

With `Brc1cccc(-c2ccccc2)c1`, the result was inactive.

`Oc1c(Cl)cccc1Cl`: the outcome was inactive.

As for `ClCCOCCCl`, the outcome was inactive.

Consider `CCNCC`, for which the result was inactive.

Consider `CC(C)C#N`, for which the outcome was inactive.

`Cl/C=C\Cl`: the result was inactive.

Turning to `c1ccc2c(c1)CCNC2`, the outcome was inactive.

In the case of `CCBr`, the outcome was inactive.

As to `O=[N+]([O-])c1ccc(Cl)c(Cl)c1Cl`, the outcome was inactive.

`N#CCCC#N`: the result was inactive.

On to `Cc1ccccc1[N+](=O)[O-]`, for which the outcome was inactive.

For `OCCBr`, the result was inactive.

In the case of `C=CC(=O)OCCN(C)C`, the outcome was inactive.

`CC(C)(C)C(O)(CCc1ccc(Cl)cc1)Cn1cncn1` (stereo not drawn): the outcome was inactive.

In the case of `N#CCCCCC#N`, the result was inactive.

Turning to `CN=C=O`, the result was inactive.

Consider `c1ccc(C2CO2)cc1` (stereo not drawn), for which the outcome was inactive.

Regarding `CCCCCC[N+](=O)[O-]`, the outcome was inactive.

As for `OCC(Cl)CCl` (stereo not drawn), the outcome was inactive.

In the case of `COc1ccc(C=O)cc1`, the outcome was inactive.

Turning to `Nc1ccc(Cl)c(Cl)c1`, the result was inactive.

With `CC(=O)[O-].CC(=O)[O-].CC(=O)[O-].[Cr+3]`, the outcome was inactive.

For `CC(=O)CCC(C)=O`, the outcome was inactive.

Regarding `C=CC(=O)OCC(CC)CCCC` (stereo not drawn), the result was inactive.

For the molecule `CC(C#N)CCC#N` (stereo not drawn), the result was inactive.

Tested on in a further assay: not listed separately
In words: qHTS assay to identify small molecules that stimulate interleukin-8 (IL-8) secretion (AID 651758; active = well fitted activation curve with a large enough effect in the signal ratio; the % refers to the signal ratio). The conditions noted are these: HTRF ratio (665/615); series mostly up to 92.2 µM. The method, boiled down:
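Secreted IL-8 measured by TR-FRET sandwich (cryptate and XL665 antibodies) from THP-1 cells exposed to compound overnight (16 hrs, 37 C).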
(qHTS replaces the single test concentration by a dilution series.)
`CCC/C=N/O`: the Potency result was “inactive”.

As to `Nc1cccc2ccccc12`, the Potency entry was “inactive”.

Take `COc1c(C(C)(C)C)cc([N+](=O)[O-])c(C)c1[N+](=O)[O-]`: the Potency result is “inactive”.

`C=C(Cl)CCl`: the Potency result is “inactive”.

As to `O=C(O)c1cccc(Cl)c1`, the Potency entry is “inactive”.

Take `C1CC2OC2CC1C1CO1` (stereo not drawn): the Potency result was “inactive”.

Regarding `Oc1c(Cl)cccc1Cl`, the Potency entry is “inactive”.

`CC(C)C#N`: the Potency result is “inactive”.

Consider `N#CCCCCC#N`, for which the Potency entry is “inactive”.

Consider `c1ccc(C2CO2)cc1` (stereo not drawn), for which the Potency result was “inactive”.

With `OCC(Cl)CCl` (stereo not drawn), the Potency result was “inactive”.

With `COc1ccc(C=O)cc1`, the Potency entry is “inactive”.

In the case of `Nc1ccc(Cl)c(Cl)c1`, the Potency entry was “inactive”.

Turning to `CC(C#N)CCC#N` (stereo not drawn), the Potency result is “inactive”.
